HP1b binding inh = HTS for Inhibitors of HP1-beta Chromodomain Interactions with Methylated Histone Tails. 0.56% of 390,000 active. AlphaScreen HP1-beta / biotin-H3K9me3 peptide binding. Potency, µM (doses to about 114 µM), inactives show at the highest dose activity change, negative = inhibition, usual class: inhibitors. AID 540317, 2011; further: nearly all actives have a fitted effect of over 70% in size
Target sequence (P83916 whole entry, looked up): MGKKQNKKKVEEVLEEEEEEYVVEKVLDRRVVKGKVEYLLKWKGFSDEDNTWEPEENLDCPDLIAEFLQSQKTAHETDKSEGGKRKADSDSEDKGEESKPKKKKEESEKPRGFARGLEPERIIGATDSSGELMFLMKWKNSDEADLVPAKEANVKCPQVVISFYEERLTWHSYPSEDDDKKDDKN
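Compound inhibition of the preformed complex between 50 nM HP1-beta and 50 nM biotinylated H3K9me3 peptide was read by AlphaScreen. Buffer was PBS pH 7.4 with 0.01% Tween-20. Incubations ran 30 min at room temperature, with 10 ug/mL donor/acceptor beads.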
12-LOX inh = Primary qHTS assay for inhibitors of human arachidonate 12S-lipoxygenase (ALOX12): Round 2; Polyunsaturated fatty acid lipoxygenase ALOX12 (Homo sapiens), P18054; purified 12hLO, xylenol orange hydroperoxide absorbance; 1.1% of 580,000 active; Potency, µM (titrated, usually from 108 µM), without a hit: top-dose activity change, negative = inhibition, hits mostly inhibitors; further: on the % scale 0 is the no-effect control and ±100 the full control effect
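Hydroperoxide product was detected by ferrous iron/xylenol orange as the 573 to 405 nm absorbance ratio. Arachidonic acid at 40 uM (final) was turned over for 30 min at room temperature by 150 nM human 12hLO, pH 7.0 Hepes buffer, after 15 min compound preincubation.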
BAZ2B inh = qHTS Assay for Inhibitors of BAZ2B; AlphaScreen BAZ2B-H3K14Ac peptide displacement; Potency, µM (top dose mostly 114 µM), inactives show top-dose activity change, negative = inhibition, most hits filed as inhibitors; 4.4% of 360,000 active; AID 504333, 2011; further: on the % scale 0 is the no-effect control and ±100 the full control effect; nearly all actives have a fitted effect of over 60% in size
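BAZ2B (50 nM) with biotin-H3(5-23)K14Ac peptide (50 nM) in PBS pH 7.4, 0.01% Tween-20, preformed 30 min, then compound 30 min at room temperature; top concentration 110uM. AlphaScreen streptavidin donor/nickel chelate acceptor beads (10 ug/mL final), 20 min dark, signal read.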
JMJD2A Tudor = qHTS Assay for Inhibitors of JMJD2A-Tudor Domain; Lysine-specific demethylase 4A (Homo sapiens), O75164; AlphaScreen JMJD2A-Tudor / H3K4me3 peptide binding; Potency, µM (top dose mostly 114 µM), for inactives: at the top dose activity change, negative = inhibition, actives largely listed as inhibitors; 4.4% of 390,000 active; AID 504339, 2011; further: on the % scale 0 is the no-effect control and ±100 the full control effect; nearly all actives have a fitted effect of over 50% in size
Sfp inh = qHTS Assay for Inhibitors of Bacillus subtilis Sfp phosphopantetheinyl transferase (PPTase) | 4'-phosphopantetheinyl transferase ffp (Bacillus subtilis), Q9F4F7 | Potency, µM, for the others: largest response in the series, negative = inhibition, hits mostly inhibitors | Biochemical Sfp PPTase activity, qHTS | 3.5% of 310,000 active;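 further: the enzyme is Sfp with the accession as filed and its product quenches rhodamine fluorescence; 0% = enzyme reaction without inhibitor and -100% = no enzyme wells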
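With Hepes-Na pH 7.6 buffer containing 10 mM MgCl2, Sfp (15 nM) modified BHQ-2-YbbR (12.5 uM) using rhodamine-CoA (5 uM). Two reads 30 minutes apart at 525/598 nm yielded each well's rate.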
G9a inh = qHTS Assay for Inhibitors of Histone Lysine Methyltransferase G9a | Histone-lysine N-methyltransferase EHMT2 (Homo sapiens), Q96KQ7 | G9a H3K9 monomethylation, AlphaScreen, 2 h | Potency, µM (top dose mostly 102 µM), without a hit: at the highest dose activity, negative = inhibition, most hits filed as inhibitors | 8.8% of 350,000 active; further: on the % scale 0 is the no-effect control and ±100 the full control effect; nearly all actives have a fitted effect of over 75% in size
Target sequence (Q96KQ7 913-1193 limits assumed): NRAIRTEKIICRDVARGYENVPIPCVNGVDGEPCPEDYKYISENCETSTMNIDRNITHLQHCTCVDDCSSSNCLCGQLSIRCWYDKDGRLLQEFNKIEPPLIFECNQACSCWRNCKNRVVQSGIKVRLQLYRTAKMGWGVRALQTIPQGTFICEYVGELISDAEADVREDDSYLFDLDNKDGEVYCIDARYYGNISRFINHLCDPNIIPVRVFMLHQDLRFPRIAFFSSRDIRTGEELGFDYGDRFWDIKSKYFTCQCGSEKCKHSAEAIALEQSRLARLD
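G9a (20 nM) was preincubated 15 min with compound, then reacted 2 h at room temperature with 500 nM biotin-H3K9 peptide and 20 µM SAM. Monomethyl-H3K9 detected by AlphaScreen using anti-H3K9me1 antibody.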
Active calls of the source: *; ? = inconclusive; / = no result given; [ ] = remark or other dose. In the library only some 8.7% were active in any assay of this set; here they are far more common. The call rests on the fitted dose curve; in most records, active means well fitted curve in the direction sought with a large enough effect; inconclusive means small, poorly fitted or top-dose-only effect, or another doubt; inactive means no such curve, though single readings can be large; an effect the other way counts as inactive or inconclusive. Potency means the concentration at half of the fitted maximal effect.

SMILES	HP1b binding inh	12-LOX inh	BAZ2B inh	JMJD2A Tudor	Sfp inh	G9a inh
CN(Cc1ccccc1)C(=O)CC1CCN(C(=O)CC2CCCC2)C1 (centres undefined)	/	24%	/	/	/	/
N#C/C(=C(/O)CCCl)c1ccccn1	31%	0%	?	?	-20%	32µM*
O=C(NCCCCCCCN1CCCC1)c1ccco1	/	2%	/	/	/	/
O=C(Cn1cnc([N+](=O)[O-])n1)N/N=C/c1cccc(Cl)c1	38%	0%	-14%	-16%	7%	19%[59 µM]
COc1cccc(CNS(=O)(=O)c2ccc(-c3ccc(=O)[nH]n3)o2)c1	/	-2%	/	/	/	/
CCN(CC)c1nc2ccccc2nc1C(=O)Nc1ccc(F)c(F)c1	/	4%	/	/	/	/
CC1(C)C[C@H](NC(=O)c2ccccc2)[C@@]2(CCC(=O)NCCN3CCOCC3)CC[C@](C)(O)C[C@@H]12	/	6%	/	/	/	/
O=C(/C=C/c1ccc(Cl)cc1Cl)N[C@@H]1C[C@H]2CC[C@@H]1C2	/	-12%	/	/	/	/
Cc1[nH]c(=O)[nH]c1C(=O)CCCCC(=O)OCC(=O)Nc1ccccn1	-96%	10%	0.89µM*	0.79µM*	6%	1.6µM*
Cc1ccc(S(=O)C(c2ccccc2)c2ccccc2)cc1 (centres undefined)	46%	22µM*	/	-3%	/	/
CCOc1ccc(S(=O)(=O)NCC(c2ccc(N(C)C)cc2)N2CCc3ccccc32)cc1 (centres undefined)	?	-23%	6.3µM*	13µM*	/	?
Nc1c(N=O)c(=O)[nH]c(=O)n1-c1ccccc1	-17%	11%	/	50µM*	/	/
O=C(CSc1cccc[n+]1[O-])c1cccs1	15%	-23%	-12%	-9%	4%	18µM*
O=C(N/N=C/c1ccccn1)c1cc(-c2cccc3ccccc23)n[nH]1	?	-5%	-2%	?	10%	29%
Cc1ccc(S(=O)(=O)Nc2nc3c(s2)C(=O)CC(C)(C)C3)cc1	27%	?	-37%	-7%	11%	50µM*
Cc1cc(NC(=O)CN2CCN(c3cccc(Cl)c3)CC2)no1	16%	0%	-18%	-14%	13%	-4%
Cc1ccc(-c2csc(-c3cc4c([nH]c3=O)CC(c3ccccc3)CC4=O)n2)cc1 (centres undefined)	15%	?	79µM*	89µM*	/	2.5µM*
COc1ccc(C2NC(=O)c3sc(=S)n(-c4ccccc4)c3N2)cc1 (centres undefined)	25%	?	-12%	-13%	50µM*	-43%[12.7 µM]
Cc1cc(C)c2c(N)c(C(=O)NNC(=O)c3ccccc3)sc2n1	42%	-3%	-26%	-11%	-7%	45µM*
O=C(CSc1ccc(-c2ccccn2)nn1)Nc1nccs1	16%	-2%	-9%	2.5µM*	-17%	40%
Cc1cccc(C(C)C)c1NC(=O)C1CN(S(=O)(=O)c2ccccc2)CCN1S(=O)(=O)c1ccccc1 (centres undefined)	31%	-1%	-4%	-9%	10%	71µM*
CN(C)c1ccc(-c2cc(-n3ccnc3)ncn2)cc1	/	?	/	/	50µM*	/
O=C(c1ccc(OC2CCN(C(=O)c3cccc(F)c3)CC2)nc1)N1CCOCC1	/	33%	/	/	/	/
CCNC(=O)CCn1nc(-c2ccccc2)c2ccccc2c1=O	/	-25%	/	/	/	/
Cc1ncc(-c2ccc(C)c(S(=O)(=O)Nc3ccc(OC(F)(F)F)cc3)c2)o1	/	-12%	/	/	/	/
SMILES	HP1b binding inh	12-LOX inh	BAZ2B inh	JMJD2A Tudor	Sfp inh	G9a inh
CCOC(=O)c1cc(OC(C)C(=O)NC)cc(C(=O)OCC)c1 (centres undefined)	/	2%	/	/	/	/
Cc1ccccc1NC(=O)CSc1[nH]c(=O)cc(C)c1C#N	37%	?	5%	-16%	22µM*	14µM*
Cc1nc(NC(=O)c2ccccc2)sc1-c1csc(Nc2ccc(Cl)cc2Cl)n1	/	/	50µM*	/	-19%	25µM*
Cc1cccc(COC(=O)c2ccc(C#N)cc2)c1	/	-15%	/	/	/	/
CC(C)Cn1c(SCC(=O)NC(c2ccc(F)cc2)C(C)C)nc2ncccc2c1=O (centres undefined)	/	-37%	/	/	/	/
O=c1[nH]c(=O)c2[nH]c(=S)[nH]c2[nH]1	10µM*	0.71µM*	/	2.5µM*	/	/
Cc1ccc(-c2c[nH]c(=S)n2-c2ccccc2)cc1	-14%	?	?	?	20µM*	0.71µM*
CN1CCN(c2ccc(NC(=O)c3ccc(-c4cccc([N+](=O)[O-])c4)o3)cc2)CC1	?	-17%	45µM*	?	-17%	?
COC(=O)c1sc(NC(=S)NC(=O)c2cc(OC)c(OC)c(OC)c2)nc1C	9%	1%	-8%	-7%	-17%	71µM*
COc1cc(/C=C/C(=O)O)cc(S(=O)(=O)Nc2ccc3nc(SC)sc3c2)c1OC	14%	0%	/	-14%	0%	40µM*
C#CCOCCOCCOCCNc1nc(N2CCN(C(=O)[C@H](CCCN=C(N)N)n3cc(C(N)[C@@H](C)CC)nn3)CC2)nc(N2CCN(C(=O)[C@H](CCCCN)n3cc([C@@H](N)CC(N)=O)nn3)CC2)n1 (some centres undefined)	33%	-27%	/	89µM*	/	/
O=C(Cc1ccc(Cl)cc1)Nc1cccc(S(=O)(=O)Nc2ccccc2F)c1	-4%	-7%	-2%	-10%	21%	-4%[59 µM]
COCc1cccc(C(=O)NCc2ccc(C)cc2)c1	/	13%	/	/	/	/
O=C(c1ccc(F)cc1)N1CCC2(CC1)CN[S+](=O)([O-])c1ccccc1N2	/	69%	/	/	/	/
NCCCNC(=O)c1ccc(/C=N/O)nc1	1%	0%	22µM*	8.9µM*	71µM*	2.8µM*
S=c1[nH]cc2cnccn12	/	8.9µM*	/	/	/	/
Cc1ccc(C(=O)OCC(=O)Nc2ccc(N3CCOCC3)cc2)cc1	22%	-9%	11%	-10%	/	?
COCCN1C[C@H]2CN(Cc3ccc(C(=O)O)cc3)CCN2C1=O	/	28µM*	/	/	/	/
O=C(NCc1cccc(CNC(=O)Nc2ccccc2C(=O)NCCc2ccccc2)c1)Nc1ccccc1C(=O)NCCc1ccccc1	/	38%	/	/	/	/
CC1CN(C2CCN(S(=O)(=O)c3ccc(F)cc3)CC2)CC(C)O1 (centres undefined)	?	-18%	32µM*	2.8µM*	-5%	10µM*
O=C(NC(=S)N1CCOCC1)c1ccccc1Cl	30%	1.3µM*	-2%	0%	-20%	/

Source: PubChem BioAssay
